From PubChem BioAssay (NCATS)
Inconclusive results are not listed. A number with no mark means an inactive call. Calls follow the shape of the dose curve; as a rule, active = well fitted curve in the direction sought with a large enough effect; inconclusive = small, poorly fitted or top-dose-only effect, or another doubt; inactive = no such curve, though single readings can be large; an effect the other way counts as inactive or inconclusive.

target: Aldehyde dehydrogenase, mitochondrial (Homo sapiens) (UniProt P05091); assay: qHTS for Inhibitors of the Aldehyde Dehydrogenase Family (ALDH2) Primary screen (AID 2061308); conditions: ALDH2 enzyme inhibition qHTS, 1536-well; series mostly up to 56 µM; activity change, negative = inhibition: at the top concentration;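 also: plate controls were vehicle for no effect and reference inhibitor for full effect; nearly all actives have a fitted effect of over 55% in size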

Structure (SMILES) | activity change, negative = inhibition
COC(=O)c1cc(OC)c(O[C@@H]2O[C@@H](C)[C@H](O)[C@@H](O)[C@H]2O)c(OC)c1 | -0.964%
C[C@@H]1O[C@@H](O[C@H]2[C@H](O)[C@@H](O[C@@H]3O[C@H](CO)[C@@H](O)[C@H](O[C@@H]4O[C@H](CO)[C@@H](O)[C@H](O)[C@H]4O)[C@H]3O)[C@H](O[C@H]3CC[C@@]4(C)C(=CC[C@@H]5C4CC[C@@]4(C)C5C[C@@H]5OC6(CC[C@@](C)(CO[C@@H]7O[C@H](CO)[C@@H](O)[C@H](O)[C@H]7O)O6)[C@@H](C)[C@@H]54)C3)O[C@@H]2CO)[C@H](O)[C@H](O)[C@H]1OC1OC(CO)C(O)C(O)C1O (some centres not stated) | -9.01% [at 11.2 µM]
COc1cc2nc(=NC(=O)c3cccnc3)n3c(c2cc1OC)NCC3 | 4.49%
CC(C)=CCC(O)[C@](C)(O)C1[C@H](O)C[C@@]2(C)C3CC=C4C(C[C@H](O)[C@@H](O[C@@H]5O[C@H](CO)[C@@H](O)[C@H](O)[C@H]5O)C4(C)C)[C@]3(C)C(=O)C[C@]12C (some centres not stated) | 4.81% [at 16.9 µM]
Cn1cc(-c2ccc3nnc(Sc4ccc5nn(C)cc5c4)n3n2)cn1 | 1.52%
C=C[C@](C)(CC/C=C(\C)C(=O)O)O[C@@H]1OC[C@H](O)[C@H](O)[C@H]1O | -2.04%
COc1c2ccoc2nc2c(OC)c(O[C@@H]3O[C@@H](C)[C@H](O)[C@@H](O[C@@H]4O[C@H](CO)[C@@H](O)[C@H](O)[C@H]4O)[C@H]3OC(C)=O)ccc12 | -2.61% [at 16.9 µM]
CC1CCC(=O)CC(SCC(O)C(=O)O)CCC(=O)O1 (configuration not stated) | -1.88%
CC1=C(CO)C2(C)CCCC(C)(C)C2C(O)C1O (configuration not stated) | 9.59%
OC[C@H]1O[C@@H](O[C@H]2[C@H](OCc3ccccc3)O[C@H](CO[C@@H]3OC[C@@H](O)[C@H](O)[C@H]3O)[C@@H](O)[C@@H]2O)[C@H](O)[C@@H](O)[C@@H]1O | -2.07% [at 28 µM]
C=C1[C@H](OC(C)=O)[C@H]2[C@@H](OC(=O)c3ccccc3)[C@@H](C)C[C@]2(O)[C@@H](OC(C)=O)[C@H](C)/C=C/C(C)(C)C(=O)[C@H](OC(C)=O)[C@H]1OC(C)=O | 14% [at 16.9 µM]
C/C(=C\CCC(C)C1=CCC2(C)OC3=C(CC12)C(=O)C(O)CC3)CO (configuration not stated) | -11.7%

target: Retinaldehyde dehydrogenase 3 (Homo sapiens) (UniProt P47895); assay: qHTS for Inhibitors of the Aldehyde Dehydrogenase Family (ALDH1A3) Primary screen (AID 2061315); conditions: ALDH inhibition qHTS; series mostly up to 56 µM; activity change, negative = inhibition: at the top concentration;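 also: plate controls were DMSO vehicle for no effect and reference inhibitor for full effect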

Structure (SMILES) | activity change, negative = inhibition
O=C(CCO[C@@H]1O[C@H](CO)[C@@H](O)[C@H](O)[C@H]1O)c1ccc(O)cc1 | -1.65%
C=C1[C@@H](C2=CC(=O)OC2)CC[C@@]2(O)[C@@H]1CC1[C@H]2CC[C@@H]2C[C@@H](O[C@H]3O[C@@H](C)[C@@H](O[C@@H]4O[C@H](CO[C@@H]5O[C@H](CO)[C@@H](O)[C@H](O)[C@H]5O)[C@@H](O)[C@H](O)[C@H]4O)[C@H](OC)[C@H]3O)CC[C@]12C (some centres not stated) | -17.6% [at 16.9 µM]
C=C(C)[C@@H]1CC[C@]2(C(=O)O)CC[C@]3(C(=O)O)[C@H](CCC4[C@@]5(C)CCC(=O)C(C)(C)C5CC[C@]43C)C12 (some centres not stated) | 11.7% [at 28 µM]
C[C@@H]1O[C@@H](O[C@H]2[C@H](O)[C@@H](O)[C@H](OC3CCC4(C)C5CCC(C)(C(CO)OC6OC(CO)C(O)C(O)C6O)CC5=CCC4C3(C)C)O[C@@H]2CO)[C@H](O)[C@H](O)[C@H]1O (some centres not stated) | -20.9% [at 16.9 µM]
CC(=O)c1c(C)cc(O[C@@H]2O[C@H](CO)[C@@H](O)[C@H](O)[C@H]2O)cc1O | -14%
Cc1coc2c1CC1OC1(C)CCC1OC1(C)C2 (configuration not stated) | 4.84%
CC(=O)C12OC(C)(C)OC1CC1C3CCC4=CC(=O)C=CC4(C)C3(F)C(O)CC12C (configuration not stated) | -6.55%
CC(C)=CCC[C@](C)(O[C@@H]1O[C@H](CO)[C@@H](O)[C@H](O)[C@H]1O)[C@H]1CC[C@]2(C)[C@@H]1[C@H](O)CC1[C@@]3(C)CC[C@H](O)C(C)(C)C3[C@@H](O[C@@H]3O[C@H](CO)[C@@H](O)[C@H](O)[C@H]3O[C@@H]3O[C@@H](C)[C@H](O)[C@@H](O)[C@H]3O)C[C@]12C (some centres not stated) | 9.1% [at 16.9 µM]
O=C1NC(Cc2ccccc2)C(=O)N2CCCC12 (configuration not stated) | 13.7%
CC1=C2C=C(CO)C(CO)CCC2(C)CCC1=O (configuration not stated) | -0.914%
CCN(CC)C(=O)c1ccc(Nc2nc(OCC3CCCCC3)c3[nH]cnc3n2)cc1 | 39.3%
CC(O)C1CCC2C3CCC4CC(OC5OC(C(=O)O)C(O)C(O)C5O)CCC4(C)C3CCC12C (configuration not stated) | 1.63%
C/C1=C\CC[C@]2(C)O[C@@H]2[C@H](O)[C@H](C(C)C)[C@H](OC(=O)/C=C/c2ccccc2)C1 | -5.33%
CC(C)C[C@H](CC(=O)NO)C(=O)N[C@H](C(=O)N[C@@H](C)C(=O)NCCN)C(C)(C)C | -12.1% [at 11.2 µM]
CC(=O)O[C@@H]1C[C@@]23C[C@@]24CC[C@H](O[C@@H]2OC[C@H](O)[C@H](O)[C@H]2O)C(C)(C)[C@@H]4CC[C@H]3[C@]2(C)[C@@H](O)C34O[C@H](C[C@@H](C)[C@@H]3[C@@]12C)[C@@H](C(C)(C)O)O4 | 11.7%
C=CC1(C)CC2=CCC3C(C)(C(=O)O)CCCC3(C)C2CC1OC(C)=O (configuration not stated) | 8.87%
COc1ccc2c(c1)C(C(=O)N(Cc1ccc(N(C)C)cc1)c1ccc(C(C)C)cc1)CCC2 (configuration not stated) | -6.44%
CC(C)(OC1OC(CO)C(O)C(O)C1O)C1CCC(O)(CO)C2CC(=O)C(C)(O)C2C1 (configuration not stated) | -1.5% [at 28 µM]
C[C@H](/C=C/[C@@]1(O)[C@H](C)CC(=O)CC1(C)C)O[C@@H]1O[C@H](CO[C@@H]2OC[C@@H](O)[C@H](O)[C@H]2O)[C@@H](O)[C@H](O)[C@H]1O | -8.16% [at 28 µM]
O=C(O)c1ccnc2cc(C(OCC3CCC(F)(F)CC3)c3ccccc3Cl)[nH]c12 (configuration not stated) | 6.39%

Structure (SMILES) | activity change, negative = inhibition
CN1CCN(c2ccc(Nc3cc(-c4cccc(-n5ccc6cc(C7CC7)cc(F)c6c5=O)c4CO)cn(C)c3=O)nc2)CC1 | 8.72%
CC(=O)N[C@H]1CCN(c2ccc(C3=NOC(CN[S+](=O)([O-])C(C)C)C3)cc2F)C1 (some centres not stated) | -17.2%
C=C(C(=O)O)[C@@H]1CC[C@@]2(C)CC[C@@H](O)C(=C)C2C1 (some centres not stated) | -11%
CCC(C)C(=O)O[C@H]1CCC=C2C=C[C@H](C)[C@H](CC[C@@H](O)C[C@@H](O)CC(=O)O)[C@H]21 (some centres not stated) | 10.8% [at 28 µM]
CCCCC1CCN(CCCC(=O)c2ccccc2C)CC1 | -9.06%
CC1(CO)CC[C@]2(C(=O)O[C@@H]3O[C@H](CO)[C@@H](O)[C@H](O)[C@H]3O)CC[C@]3(C)C(=CCC4[C@@]5(C)CC[C@H](O[C@@H]6O[C@H](C(=O)O)[C@@H](O)[C@H](O)[C@H]6O)C(C)(C)C5CC[C@]43C)C2C1 (some centres not stated) | 0.0453% [at 16.9 µM]
O=C(c1ccc(Cl)cc1)N1CCN(c2ccnc3cc(Cl)ccc23)CC1 | -17.9%
CC(=O)OC[C@]12[C@H](OC(C)=O)[C@H](OC(=O)c3ccccc3)[C@@H]3[C@@H](OC(C)=O)[C@]1(OC3(C)C)[C@H](C)C[C@H](OC(=O)c1ccccc1)[C@@H]2OC(=O)c1ccccc1 | 9.22% [at 16.9 µM]
COC(=O)c1cc(OC)c(O[C@@H]2O[C@@H](C)[C@H](O)[C@@H](O)[C@H]2O)c(OC)c1 | -24.7%
C[C@@H]1O[C@@H](O[C@H]2[C@H](O)[C@@H](O[C@@H]3O[C@H](CO)[C@@H](O)[C@H](O[C@@H]4O[C@H](CO)[C@@H](O)[C@H](O)[C@H]4O)[C@H]3O)[C@H](O[C@H]3CC[C@@]4(C)C(=CC[C@@H]5C4CC[C@@]4(C)C5C[C@@H]5OC6(CC[C@@](C)(CO[C@@H]7O[C@H](CO)[C@@H](O)[C@H](O)[C@H]7O)O6)[C@@H](C)[C@@H]54)C3)O[C@@H]2CO)[C@H](O)[C@H](O)[C@H]1OC1OC(CO)C(O)C(O)C1O (some centres not stated) | -22.4% [at 11.2 µM]
COc1cc2nc(=NC(=O)c3cccnc3)n3c(c2cc1OC)NCC3 | -10.8%
CC(C)=CCC(O)[C@](C)(O)C1[C@H](O)C[C@@]2(C)C3CC=C4C(C[C@H](O)[C@@H](O[C@@H]5O[C@H](CO)[C@@H](O)[C@H](O)[C@H]5O)C4(C)C)[C@]3(C)C(=O)C[C@]12C (some centres not stated) | -10.5% [at 16.9 µM]
Cn1cc(-c2ccc3nnc(Sc4ccc5nn(C)cc5c4)n3n2)cn1 | -5.62%
C=C[C@](C)(CC/C=C(\C)C(=O)O)O[C@@H]1OC[C@H](O)[C@H](O)[C@H]1O | 10.8%
COc1c2ccoc2nc2c(OC)c(O[C@@H]3O[C@@H](C)[C@H](O)[C@@H](O[C@@H]4O[C@H](CO)[C@@H](O)[C@H](O)[C@H]4O)[C@H]3OC(C)=O)ccc12 | -9.3% [at 16.9 µM]
CC1CCC(=O)CC(SCC(O)C(=O)O)CCC(=O)O1 (configuration not stated) | -3.82%
CC1=C(CO)C2(C)CCCC(C)(C)C2C(O)C1O (configuration not stated) | -0.063%
OC[C@H]1O[C@@H](O[C@H]2[C@H](OCc3ccccc3)O[C@H](CO[C@@H]3OC[C@@H](O)[C@H](O)[C@H]3O)[C@@H](O)[C@@H]2O)[C@H](O)[C@@H](O)[C@@H]1O | -21.5% [at 28 µM]
C=C1[C@H](OC(C)=O)[C@H]2[C@@H](OC(=O)c3ccccc3)[C@@H](C)C[C@]2(O)[C@@H](OC(C)=O)[C@H](C)/C=C/C(C)(C)C(=O)[C@H](OC(C)=O)[C@H]1OC(C)=O | 8.69% [at 16.9 µM]
C/C(=C\CCC(C)C1=CCC2(C)OC3=C(CC12)C(=O)C(O)CC3)CO (configuration not stated) | 0.894%
